Test in all cases: DAPPL (digital affinity profiling via proximity ligation, sequencing); 10 mM Tris-HCl pH 7.5, 50 mM NaCl, 1 mM DTT, 4% glycerol, room temperature, 30 min; GST-TFs on glutathione beads, 16-mer random dsDNA library, 0.1% formaldehyde crosslink after washing; high values mean tight binding
The target of experiment [1] is T1, FEV (Homo sapiens, UniProt Q99581 1-238).
T1 sequence: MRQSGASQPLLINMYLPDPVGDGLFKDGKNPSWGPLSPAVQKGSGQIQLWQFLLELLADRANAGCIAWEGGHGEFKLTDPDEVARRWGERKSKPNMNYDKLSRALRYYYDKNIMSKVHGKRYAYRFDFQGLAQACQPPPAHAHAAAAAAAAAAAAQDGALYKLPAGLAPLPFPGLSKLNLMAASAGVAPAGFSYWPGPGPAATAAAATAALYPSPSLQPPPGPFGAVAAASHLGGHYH
Conditions: protein: recombinant; tags: N-terminal GST; dsDNA, one strand shown. In a few lines: (§1)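 Binding signal is given per hexamer as its read frequency for a factor divided by its frequency in the tag-only sample. GST-fused human transcription factors were expressed in yeast, captured on glutathione beads, barcoded with DNA and pooled with that sample, then incubated with 200 nmole of a 16-mer random double-stranded DNA library in Tris/NaCl/DTT/glycerol buffer for 30 min at room temperature. The pools were then washed, crosslinked, proximity-ligated, amplified by PCR and sequenced on an Illumina NextSeq500.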

The target of experiment [2] is ETV5 (Homo sapiens, UniProt P41161 1-510). To be noted: protein: recombinant; tags: N-terminal GST; dsDNA, one strand shown. In a few lines: as §1
ETV5, sequence (P41161 whole entry): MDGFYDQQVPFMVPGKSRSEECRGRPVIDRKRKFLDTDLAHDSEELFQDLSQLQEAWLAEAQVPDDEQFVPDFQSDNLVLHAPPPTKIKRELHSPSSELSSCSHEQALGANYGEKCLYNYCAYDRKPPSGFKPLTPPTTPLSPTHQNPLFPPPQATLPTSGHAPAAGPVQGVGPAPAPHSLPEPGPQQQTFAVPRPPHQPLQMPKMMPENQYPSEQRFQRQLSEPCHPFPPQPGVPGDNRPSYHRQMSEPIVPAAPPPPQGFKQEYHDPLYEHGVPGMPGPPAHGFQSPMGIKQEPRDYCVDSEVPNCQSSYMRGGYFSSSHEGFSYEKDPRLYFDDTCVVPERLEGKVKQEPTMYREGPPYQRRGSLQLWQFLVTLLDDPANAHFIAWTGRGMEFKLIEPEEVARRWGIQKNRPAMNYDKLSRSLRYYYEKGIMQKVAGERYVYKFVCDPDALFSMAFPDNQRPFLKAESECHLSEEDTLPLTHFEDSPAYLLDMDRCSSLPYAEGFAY
Experiment [3] concerns the target HSF1 (Homo sapiens, UniProt Q00613 1-529). Conditions: protein: recombinant; tags: N-terminal GST; chain copies: 3; dsDNA, one strand shown. Put shortly: as §1
Experiment [4] deals with T2, SPIC (Homo sapiens, UniProt Q8N5J4 1-248).
T2 sequence: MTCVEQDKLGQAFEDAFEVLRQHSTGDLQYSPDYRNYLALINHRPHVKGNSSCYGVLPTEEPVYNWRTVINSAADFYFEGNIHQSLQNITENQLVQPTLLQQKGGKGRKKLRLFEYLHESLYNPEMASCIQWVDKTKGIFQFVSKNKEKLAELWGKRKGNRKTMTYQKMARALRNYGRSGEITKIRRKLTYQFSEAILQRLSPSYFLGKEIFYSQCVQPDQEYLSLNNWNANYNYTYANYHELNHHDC
To be noted: protein: recombinant; tags: N-terminal GST; dsDNA, one strand shown. In a few lines:
as §1

Experiment [5] addresses ELF4 (Homo sapiens, UniProt Q99607 1-663). To be noted: protein: recombinant; tags: N-terminal GST; dsDNA, one strand shown. Put shortly:
as §1

Experiment [6] has as its target T3, ELK4 (Homo sapiens, UniProt P28324-2 1-405).
T3 sequence: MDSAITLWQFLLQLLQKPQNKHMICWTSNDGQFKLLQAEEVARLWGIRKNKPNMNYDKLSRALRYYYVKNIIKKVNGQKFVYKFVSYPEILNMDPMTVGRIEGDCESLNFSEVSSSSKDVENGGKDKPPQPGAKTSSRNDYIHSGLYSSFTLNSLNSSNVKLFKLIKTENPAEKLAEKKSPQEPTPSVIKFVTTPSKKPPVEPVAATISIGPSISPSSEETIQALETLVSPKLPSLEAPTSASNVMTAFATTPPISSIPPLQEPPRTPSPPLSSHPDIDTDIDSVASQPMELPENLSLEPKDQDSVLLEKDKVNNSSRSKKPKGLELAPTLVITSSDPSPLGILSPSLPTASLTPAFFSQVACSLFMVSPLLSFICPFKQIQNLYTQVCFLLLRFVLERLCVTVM
To be noted: protein: recombinant; tags: N-terminal GST; dsDNA, one strand shown. Put shortly: as §1

Experiment [7] concerns the target T4, ETV2 (Homo sapiens, UniProt O00321 1-342).
T4 sequence: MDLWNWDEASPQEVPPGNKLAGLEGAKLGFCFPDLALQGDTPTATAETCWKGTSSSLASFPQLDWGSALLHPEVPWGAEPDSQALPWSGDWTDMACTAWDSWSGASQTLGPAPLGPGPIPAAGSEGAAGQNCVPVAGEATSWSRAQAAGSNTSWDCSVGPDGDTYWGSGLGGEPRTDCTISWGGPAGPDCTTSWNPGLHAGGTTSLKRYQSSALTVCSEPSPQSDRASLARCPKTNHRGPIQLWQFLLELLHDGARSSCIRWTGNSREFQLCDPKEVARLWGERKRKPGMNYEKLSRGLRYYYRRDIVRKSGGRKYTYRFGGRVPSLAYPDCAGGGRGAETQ
Conditions: protein: recombinant; tags: N-terminal GST; dsDNA, one strand shown. In a few lines: as §1

The target in experiment [8] is T5, ELF3 (Homo sapiens, UniProt P78545 1-371).
T5 sequence: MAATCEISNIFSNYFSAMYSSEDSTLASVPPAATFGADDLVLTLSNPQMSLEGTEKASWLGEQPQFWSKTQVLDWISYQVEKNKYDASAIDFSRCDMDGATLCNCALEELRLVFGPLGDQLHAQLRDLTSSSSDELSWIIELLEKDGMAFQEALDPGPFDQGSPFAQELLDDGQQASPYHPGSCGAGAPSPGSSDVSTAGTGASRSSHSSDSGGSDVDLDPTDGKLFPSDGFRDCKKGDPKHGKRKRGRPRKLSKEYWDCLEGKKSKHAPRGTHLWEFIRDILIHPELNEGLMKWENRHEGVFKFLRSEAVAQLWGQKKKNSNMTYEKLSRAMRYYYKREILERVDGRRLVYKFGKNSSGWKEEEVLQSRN
To be noted: protein: recombinant; tags: N-terminal GST; dsDNA, one strand shown. In a few lines:
as §1

Experiment [9] addresses CRX (Homo sapiens, UniProt O43186 1-299). To be noted: protein: recombinant; tags: N-terminal GST; dsDNA, one strand shown. In a few lines:
as §1

Experiment [10] concerns the target ETV1 (Homo sapiens, UniProt P50549 1-477). To be noted: protein: recombinant; tags: N-terminal GST; dsDNA, one strand shown. Put shortly: as §1
The target of experiment [11] is T6, ERF (Homo sapiens, UniProt P50548 1-548).
T6 sequence: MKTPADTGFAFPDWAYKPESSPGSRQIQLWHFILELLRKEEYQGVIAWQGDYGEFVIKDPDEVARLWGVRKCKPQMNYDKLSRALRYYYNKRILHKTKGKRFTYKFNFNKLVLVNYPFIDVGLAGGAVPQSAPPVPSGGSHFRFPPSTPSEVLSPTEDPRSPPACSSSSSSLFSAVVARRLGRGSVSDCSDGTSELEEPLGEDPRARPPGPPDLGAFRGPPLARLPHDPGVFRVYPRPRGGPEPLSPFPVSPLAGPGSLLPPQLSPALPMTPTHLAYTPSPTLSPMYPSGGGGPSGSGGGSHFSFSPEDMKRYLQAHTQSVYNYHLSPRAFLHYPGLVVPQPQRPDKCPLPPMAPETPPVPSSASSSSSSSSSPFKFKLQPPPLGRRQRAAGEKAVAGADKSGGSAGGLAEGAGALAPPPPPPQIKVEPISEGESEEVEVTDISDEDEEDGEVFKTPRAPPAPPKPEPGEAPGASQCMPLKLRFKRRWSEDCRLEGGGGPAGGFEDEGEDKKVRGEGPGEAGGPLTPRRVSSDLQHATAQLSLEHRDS
To be noted: protein: recombinant; tags: N-terminal GST; dsDNA, one strand shown. Put shortly: as §1

Experiment [12] deals with T7, ETV3L (Homo sapiens, UniProt Q6ZN32 1-361).
T7 sequence: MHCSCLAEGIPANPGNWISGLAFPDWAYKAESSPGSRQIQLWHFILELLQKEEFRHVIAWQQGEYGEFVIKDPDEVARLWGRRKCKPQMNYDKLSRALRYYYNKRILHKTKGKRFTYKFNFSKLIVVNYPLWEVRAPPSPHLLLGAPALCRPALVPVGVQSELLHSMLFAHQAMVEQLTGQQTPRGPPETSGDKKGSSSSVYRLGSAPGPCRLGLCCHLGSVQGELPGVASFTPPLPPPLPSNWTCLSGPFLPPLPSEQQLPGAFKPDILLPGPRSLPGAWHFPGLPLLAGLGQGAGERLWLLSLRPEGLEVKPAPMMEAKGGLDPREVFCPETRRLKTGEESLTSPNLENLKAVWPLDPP
To be noted: protein: recombinant; tags: N-terminal GST; dsDNA, one strand shown. Put shortly:
as §1

Experiment [13] has as its target T8, ETS2 (Homo sapiens, UniProt P15036 1-469).
T8 sequence: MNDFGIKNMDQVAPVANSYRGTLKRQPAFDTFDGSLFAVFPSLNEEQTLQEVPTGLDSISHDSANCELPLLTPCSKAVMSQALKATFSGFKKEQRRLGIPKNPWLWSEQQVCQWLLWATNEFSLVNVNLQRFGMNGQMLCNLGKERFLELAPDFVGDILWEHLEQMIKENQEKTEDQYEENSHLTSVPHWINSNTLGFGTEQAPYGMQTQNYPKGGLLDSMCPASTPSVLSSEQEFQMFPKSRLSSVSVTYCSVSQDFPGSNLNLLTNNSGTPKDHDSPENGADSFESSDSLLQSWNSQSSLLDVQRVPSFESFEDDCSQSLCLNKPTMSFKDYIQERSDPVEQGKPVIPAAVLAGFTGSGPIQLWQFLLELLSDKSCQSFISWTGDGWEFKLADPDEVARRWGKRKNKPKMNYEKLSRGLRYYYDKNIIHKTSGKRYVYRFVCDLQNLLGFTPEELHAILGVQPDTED
To be noted: protein: recombinant; tags: N-terminal GST; dsDNA, one strand shown. In a few lines:
as §1

In experiment [14] the target is T9, SPDEF (Homo sapiens, UniProt O95238 1-335).
T9 sequence: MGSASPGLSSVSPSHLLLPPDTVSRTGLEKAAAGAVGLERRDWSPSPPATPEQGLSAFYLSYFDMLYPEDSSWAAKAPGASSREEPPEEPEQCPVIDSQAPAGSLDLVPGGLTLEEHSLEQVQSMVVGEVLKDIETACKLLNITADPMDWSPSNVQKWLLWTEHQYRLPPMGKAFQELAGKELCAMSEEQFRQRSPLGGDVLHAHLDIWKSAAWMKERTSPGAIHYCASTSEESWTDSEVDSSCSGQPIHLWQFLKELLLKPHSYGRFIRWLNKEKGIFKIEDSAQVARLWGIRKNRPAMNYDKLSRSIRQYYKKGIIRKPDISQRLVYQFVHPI
To be noted: protein: recombinant; tags: N-terminal GST; dsDNA, one strand shown. In a few lines:
as §1

The target in experiment [15] is T10, ETV7 (Homo sapiens, UniProt Q9Y603 1-341).
T10 sequence: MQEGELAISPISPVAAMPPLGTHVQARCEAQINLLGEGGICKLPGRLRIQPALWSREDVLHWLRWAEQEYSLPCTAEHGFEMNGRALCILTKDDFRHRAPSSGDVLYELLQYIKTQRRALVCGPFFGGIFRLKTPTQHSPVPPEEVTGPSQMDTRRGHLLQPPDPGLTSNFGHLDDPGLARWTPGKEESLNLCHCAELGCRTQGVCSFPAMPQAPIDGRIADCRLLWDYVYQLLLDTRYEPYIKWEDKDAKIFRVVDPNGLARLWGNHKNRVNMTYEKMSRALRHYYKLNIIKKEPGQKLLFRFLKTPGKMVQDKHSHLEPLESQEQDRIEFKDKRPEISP
To be noted: protein: recombinant; tags: N-terminal GST; dsDNA, one strand shown. Put shortly: as §1

The target in experiment [16] is T11, ELF5 (Homo sapiens, UniProt Q9UKW6-2 1-255).
T11 sequence: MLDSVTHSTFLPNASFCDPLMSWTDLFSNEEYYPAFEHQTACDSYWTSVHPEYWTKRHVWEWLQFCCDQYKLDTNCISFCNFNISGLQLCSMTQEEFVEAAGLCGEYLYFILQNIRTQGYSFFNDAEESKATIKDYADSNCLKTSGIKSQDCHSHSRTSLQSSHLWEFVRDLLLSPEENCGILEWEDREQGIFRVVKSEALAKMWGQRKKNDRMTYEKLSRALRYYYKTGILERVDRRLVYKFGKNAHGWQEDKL
To be noted: protein: recombinant; tags: N-terminal GST; dsDNA, one strand shown. Put shortly:
as §1

The target in experiment [17] is T12, ETV3 (Homo sapiens, UniProt P41162-2 1-143).
T12 sequence: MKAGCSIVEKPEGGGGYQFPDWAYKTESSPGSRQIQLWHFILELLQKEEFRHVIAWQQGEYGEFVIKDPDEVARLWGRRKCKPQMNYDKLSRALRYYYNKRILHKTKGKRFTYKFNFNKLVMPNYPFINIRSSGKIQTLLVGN
To be noted: protein: recombinant; tags: N-terminal GST; dsDNA, one strand shown. In a few lines:
as §1

For experiment [18], the target named is ETV6 (Homo sapiens, UniProt P41212 1-452). To be noted: protein: recombinant; tags: N-terminal GST; dsDNA, one strand shown. In a few lines: as §1
ETV6, sequence (P41212 whole entry): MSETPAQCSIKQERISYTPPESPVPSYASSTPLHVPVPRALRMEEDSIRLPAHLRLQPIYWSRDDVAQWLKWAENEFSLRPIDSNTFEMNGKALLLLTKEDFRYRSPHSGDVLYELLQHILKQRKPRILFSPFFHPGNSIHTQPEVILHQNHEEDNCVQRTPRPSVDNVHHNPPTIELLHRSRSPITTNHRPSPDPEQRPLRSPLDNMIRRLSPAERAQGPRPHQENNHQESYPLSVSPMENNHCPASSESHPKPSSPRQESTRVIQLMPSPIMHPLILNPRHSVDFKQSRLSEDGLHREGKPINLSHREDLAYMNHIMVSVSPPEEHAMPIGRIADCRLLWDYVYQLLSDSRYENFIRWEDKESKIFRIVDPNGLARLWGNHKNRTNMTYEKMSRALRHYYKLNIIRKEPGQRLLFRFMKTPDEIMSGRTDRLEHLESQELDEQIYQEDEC

CRX, sequence (O43186 whole entry): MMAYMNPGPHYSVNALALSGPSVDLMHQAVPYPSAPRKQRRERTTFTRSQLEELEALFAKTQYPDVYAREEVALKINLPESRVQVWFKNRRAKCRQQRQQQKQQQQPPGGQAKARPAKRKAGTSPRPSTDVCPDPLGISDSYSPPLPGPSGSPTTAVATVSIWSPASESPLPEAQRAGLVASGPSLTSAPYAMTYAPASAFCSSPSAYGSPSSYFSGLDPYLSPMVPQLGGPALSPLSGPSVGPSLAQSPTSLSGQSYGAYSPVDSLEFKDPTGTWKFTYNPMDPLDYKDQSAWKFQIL
ELF4, sequence (Q99607 whole entry): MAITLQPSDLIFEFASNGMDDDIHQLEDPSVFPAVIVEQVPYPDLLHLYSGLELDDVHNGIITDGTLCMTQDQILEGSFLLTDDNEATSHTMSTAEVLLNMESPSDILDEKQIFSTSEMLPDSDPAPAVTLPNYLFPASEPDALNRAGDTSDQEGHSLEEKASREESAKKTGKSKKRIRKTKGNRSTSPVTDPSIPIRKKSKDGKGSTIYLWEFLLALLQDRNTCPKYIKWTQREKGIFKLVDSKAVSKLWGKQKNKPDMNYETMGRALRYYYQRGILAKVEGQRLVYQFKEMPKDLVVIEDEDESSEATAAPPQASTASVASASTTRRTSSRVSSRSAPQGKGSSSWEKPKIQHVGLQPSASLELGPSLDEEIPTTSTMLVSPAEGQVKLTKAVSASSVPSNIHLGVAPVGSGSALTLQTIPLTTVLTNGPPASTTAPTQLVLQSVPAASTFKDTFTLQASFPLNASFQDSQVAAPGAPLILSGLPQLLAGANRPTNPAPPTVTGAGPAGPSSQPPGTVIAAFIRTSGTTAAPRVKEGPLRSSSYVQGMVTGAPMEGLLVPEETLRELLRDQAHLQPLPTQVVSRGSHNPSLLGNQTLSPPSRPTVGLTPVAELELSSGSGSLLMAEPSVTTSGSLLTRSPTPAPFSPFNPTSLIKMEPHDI
ETV1, sequence (P50549 whole entry): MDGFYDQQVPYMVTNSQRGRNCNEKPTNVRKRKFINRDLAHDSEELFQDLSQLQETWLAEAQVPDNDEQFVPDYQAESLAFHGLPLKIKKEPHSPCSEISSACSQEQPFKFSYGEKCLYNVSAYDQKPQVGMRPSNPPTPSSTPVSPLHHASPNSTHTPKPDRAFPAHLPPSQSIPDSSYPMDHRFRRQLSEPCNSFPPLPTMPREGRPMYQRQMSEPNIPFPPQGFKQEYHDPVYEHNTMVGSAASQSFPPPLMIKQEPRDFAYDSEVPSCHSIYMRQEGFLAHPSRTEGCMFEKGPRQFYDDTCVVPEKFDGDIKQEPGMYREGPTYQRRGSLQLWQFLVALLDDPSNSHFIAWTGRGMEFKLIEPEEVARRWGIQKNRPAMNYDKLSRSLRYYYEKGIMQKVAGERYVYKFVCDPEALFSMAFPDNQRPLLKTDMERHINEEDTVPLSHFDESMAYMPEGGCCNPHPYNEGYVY
HSF1, sequence (Q00613 whole entry): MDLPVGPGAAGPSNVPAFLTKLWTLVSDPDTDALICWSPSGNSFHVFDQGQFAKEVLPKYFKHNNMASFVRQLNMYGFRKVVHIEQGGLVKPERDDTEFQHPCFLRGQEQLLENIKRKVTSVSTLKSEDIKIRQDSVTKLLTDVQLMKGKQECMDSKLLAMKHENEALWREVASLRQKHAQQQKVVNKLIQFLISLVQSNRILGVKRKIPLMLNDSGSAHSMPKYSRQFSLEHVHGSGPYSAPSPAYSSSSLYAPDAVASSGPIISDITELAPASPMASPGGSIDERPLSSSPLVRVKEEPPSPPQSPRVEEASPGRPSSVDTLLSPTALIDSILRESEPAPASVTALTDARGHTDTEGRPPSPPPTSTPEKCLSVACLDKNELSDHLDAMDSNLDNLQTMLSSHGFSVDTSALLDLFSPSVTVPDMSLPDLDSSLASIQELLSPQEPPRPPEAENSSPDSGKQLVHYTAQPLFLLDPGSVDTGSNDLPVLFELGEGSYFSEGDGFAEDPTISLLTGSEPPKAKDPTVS

TGAATA: the binding signal in experiment [1] is 1.06 fold enrichment (6-mer frequency, TF over GST control); in [2], 1.13 fold enrichment (6-mer frequency, TF over GST control); in experiment [3], 1.24 fold enrichment (6-mer frequency, TF over GST control); in experiment [4] it was 1.22 fold enrichment (6-mer frequency, TF over GST control); in experiment [5], 1.13 fold enrichment (6-mer frequency, TF over GST control); in [6] it was 1.12 fold enrichment (6-mer frequency, TF over GST control). The binding signal in experiment [7] was 1 fold enrichment (6-mer frequency, TF over GST control); in experiment [8], 1.08 fold enrichment (6-mer frequency, TF over GST control); in experiment [9], 1.16 fold enrichment (6-mer frequency, TF over GST control); in experiment [10], 1.15 fold enrichment (6-mer frequency, TF over GST control); in [11] it was 1.16 fold enrichment (6-mer frequency, TF over GST control); in experiment [12], 1.11 fold enrichment (6-mer frequency, TF over GST control). In addition, the binding signal was 1.05 fold enrichment (6-mer frequency, TF over GST control) in experiment [13]; 1.09 fold enrichment (6-mer frequency, TF over GST control) in [14]; 1.05 fold enrichment (6-mer frequency, TF over GST control) in experiment [15]; 1.07 fold enrichment (6-mer frequency, TF over GST control) in experiment [16]; 1.14 fold enrichment (6-mer frequency, TF over GST control) in [17]; 1.08 fold enrichment (6-mer frequency, TF over GST control) in experiment [18].

The values above are taken from PMC7862700, “An all-to-all approach to the identification of sequence-specific readers for epigenetic DNA modifications on cytosine”.
